The record followed here is the supplement of paper PMC6522484.

± gives the standard deviation of the averaged measurements.

Test [1] concerns DLD1. Put plainly: cell viability (CellTiter-Glo) relative to plate median (fraction of plate median); higher = more viable cells. Particulars: 5 µM; treatment time 24 h; reporter: 7TFP. The method in brief:
(§1)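 Signals from firefly luciferase or CellTiterGlo readouts were normalised well by well to the plate median using webcellHTS2, additively and with no log transformation. They came from colorectal cancer cell lines stably holding lentiviral TCF/Wnt firefly luciferase reporters (7TFP or TCF4/Wnt), treated with library compounds at a final 5 µM for 24 h. The mean of two independent replicates is given.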

Another test concerns HCT116. Described as above. Particulars: 5 µM; treatment time 24 h; reporter: TCF4/Wnt. The method in brief: as §1
For test [2], the system named is SW480. Described as above. The settings on record: 5 µM; treatment time 24 h; reporter: 7TFP. The method in brief: as §1
Test [3] has as its system DLD1. Put plainly: TCF/Wnt firefly luciferase reporter signal relative to plate median (fraction of plate median); higher = higher Wnt reporter signal. Particulars: 5 µM; treatment time 24 h; reporter: 7TFP. The method in brief: as §1
Background: Reporter assays use an easily measured gene product as a stand-in for the process of interest.

The test system of test [4] is SW480. The description is as above. Particulars: 5 µM; treatment time 24 h; reporter: 7TFP. The method in brief:
as §1

On to `COC(=O)[C@H](c1ccccc1Cl)N1CCc2sccc2C1`, for which the cell viability was found to be 1.045 ± 0.0071 in the test on DLD1 [1], 0.921 ± 0.02 in the test on HCT116 and 1.07 ± 0.028 with SW480 [2]. Besides, the “TCF/Wnt firefly luciferase reporter signal” value turned out to be 0.853 ± 0.041 in the test with DLD1 [3] and 0.906 ± 0.016 with SW480 [4].

Consider `CC(C)c1nc(N(C)S(C)(=O)=O)nc(-c2ccc(F)cc2)c1/C=C/[C@@H](O)C[C@@H](O)CC(=O)O`, for which the cell viability came to 0.93 ± 0.11 with DLD1 [1], 0.9675 ± 0.00071 in the test with HCT116 and 1.02 ± 0.014 in the test on SW480 [2]. The “TCF/Wnt firefly luciferase reporter signal” value in the test with DLD1 [3] was 0.984 ± 0.08; in the test with SW480 [4] it was 0.913 ± 0.15.

With `O=C(/C=C/c1ccccc1)c1ccc(O)cc1O`, the cell viability came out at 1 ± 0.025 in the test with DLD1 [1], 0.984 ± 0.0071 in the test with HCT116 and 0.99 ± 0.028 in the test on SW480 [2]. The “TCF/Wnt firefly luciferase reporter signal” value in the test with DLD1 [3] was 1.12 ± 0.071; in the test on SW480 [4], 1.07 ± 0.014.

`Cc1cc(=O)oc2c(O)c(O)ccc12`: the cell viability in the test with DLD1 [1] amounted to 0.961 ± 0.17; with HCT116 it was 0.943 ± 0.03; with SW480 [2], 0.925 ± 0.044. Besides, the “TCF/Wnt firefly luciferase reporter signal” value came out at 0.869 ± 0.08 in the test with DLD1 [3] and 0.944 ± 0.0071 with SW480 [4].

For the molecule `O=C(O)c1ccccc1C(=O)Nc1ccc(S(=O)(=O)Nc2nccs2)cc1`, the cell viability in the test with DLD1 [1] is 1.05 ± 0.08; in the test with HCT116, 0.918 ± 0.088; in the test with SW480 [2], 1.004 ± 0.0085. In addition, the “TCF/Wnt firefly luciferase reporter signal” value came out at 1.03 ± 0.12 with DLD1 [3] and 1.11 ± 0.021 with SW480 [4].

`COc1cc(CO)cc2c1C(=O)c1c(O)cc(O)cc1C2=O` [Carviolin]: the cell viability in the test on DLD1 [1] amounted to 0.883 ± 0.19; with HCT116 it was 0.93 ± 0.018; in the test with SW480 [2], 0.99 ± 0.0014. Besides, the “TCF/Wnt firefly luciferase reporter signal” value turned out to be 0.811 ± 0.1 in the test with DLD1 [3] and 0.963 ± 0.044 with SW480 [4].

Take `COC(=O)C[C@H]1C(C)(C)C(=O)[C@@H]2CC3C4=CC(=O)O[C@@H](c5ccoc5)[C@]4(C)CC[C@@H]3[C@@]1(C)C2=O` (stereo not given in full): the cell viability in the test on DLD1 [1] was 0.924 ± 0.0042; in the test on HCT116, 1.01 ± 0.06; in the test on SW480 [2], 0.957 ± 0.03. For the same molecule, the “TCF/Wnt firefly luciferase reporter signal” value with DLD1 [3] was 1.04 ± 0.014; with SW480 [4] it was 0.866 ± 0.062.

For `O=C(OCc1ccccc1)c1ccccc1`, the cell viability with DLD1 [1] was determined as 1.03 ± 0.035; in the test with HCT116, 0.996 ± 0.062; in the test on SW480 [2], 0.928 ± 0.029. Besides, the entries for the “TCF/Wnt firefly luciferase reporter signal” value in the test on DLD1 [3] and with SW480 [4] were 0.954 ± 0.14 and 0.999 ± 0.1, respectively.

For `Cc1cccc(Nc2cc(Cl)nc(SCC(=O)O)n2)c1C`, the figures for the cell viability with DLD1 [1], with HCT116 and in the test on SW480 [2] were 0.964 ± 0.021, 0.999 ± 0.044 and 0.9325 ± 0.0064, respectively. Besides, the “TCF/Wnt firefly luciferase reporter signal” value in the test with DLD1 [3] was determined as 1.09 ± 0.014; with SW480 [4], 1.085 ± 0.0071.

For the molecule `Cn1nnnc1SCC1=C(C(=O)O)N2C(=O)[C@@H](NC(=O)[C@H](O)c3ccccc3)[C@H]2SC1`, the cell viability in the test with DLD1 [1] worked out at 1.05 ± 0.064; in the test on HCT116 it was 0.949 ± 0.03; with SW480 [2], 1.01 ± 0.037. Also, the figures for the “TCF/Wnt firefly luciferase reporter signal” value in the test on DLD1 [3] and in the test with SW480 [4] were 0.878 ± 0.03 and 0.989 ± 0.072, respectively.

On to `COc1c2ccoc2c(OC)c2oc(=O)ccc12`, for which the cell viability in the test with DLD1 [1] amounted to 0.95 ± 0.0099; in the test with HCT116, 0.966 ± 0.16; in the test with SW480 [2] it was 1.07 ± 0.028. Besides, the “TCF/Wnt firefly luciferase reporter signal” value in the test on DLD1 [3] turned out to be 0.982 ± 0.11; with SW480 [4] it was 0.927 ± 0.017.

Take `O=C(CCCN1CCC(O)(c2ccc(Cl)cc2)CC1)c1ccc(F)cc1`: the cell viability in the test with DLD1 [1] amounted to 1 ± 0.021; in the test with HCT116, 1.075 ± 0.0071; in the test with SW480 [2], 0.995 ± 0.078. The “TCF/Wnt firefly luciferase reporter signal” value came to 1.08 ± 0.035 in the test on DLD1 [3] and 1.05 ± 0.064 in the test with SW480 [4].

Consider `CC(=O)OCC(OC(C)=O)C(OC(C)=O)C(OC(C)=O)C(OC(C)=O)C(COC(C)=O)OC(C)=O` (stereo not given), for which the cell viability came out at 1.06 ± 0.071 in the test with DLD1 [1], 1 ± 0.066 with HCT116 and 1.045 ± 0.0071 in the test on SW480 [2]. The “TCF/Wnt firefly luciferase reporter signal” value stood at 0.987 ± 0.047 in the test on DLD1 [3] and 0.96 ± 0.037 with SW480 [4].

Regarding `O=C(O)c1cc(O)c2c(c1)C(=O)c1cc(O)cc(O)c1C2=O`, the cell viability with DLD1 [1] was determined as 0.873 ± 0.11; with HCT116, 0.866 ± 0.057; in the test on SW480 [2], 0.991 ± 0.013. Besides, the “TCF/Wnt firefly luciferase reporter signal” value with DLD1 [3] stood at 0.926 ± 0.22; in the test on SW480 [4], 1.12 ± 0.11.

As to `CC(=O)Nc1c(I)cc(I)c(C(=O)O)c1I`, the values for the cell viability in the test on DLD1 [1], in the test on HCT116 and in the test on SW480 [2] were 1 ± 0.16, 0.987 ± 0.014 and 0.946 ± 0.055, respectively. Besides, the “TCF/Wnt firefly luciferase reporter signal” value in the test on DLD1 [3] was 0.995 ± 0.092; with SW480 [4] it was 1.09 ± 0.099.
